Numbering of substitutions follows the chain as printed.
Tests used:
Experiment in all cases: PBM; 200 nM protein, PBS
Conditions in all cases: dsDNA, one strand shown
SIX6 [1] = molecular target: T1, SIX6 (Homo sapiens, UniProt O95475 114-200, L167I)
T1 sequence: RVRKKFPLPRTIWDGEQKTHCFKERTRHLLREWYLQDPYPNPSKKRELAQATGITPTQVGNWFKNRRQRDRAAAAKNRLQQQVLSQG

SIX6 [2] = molecular target: T2, SIX6 (Homo sapiens, UniProt O95475 114-200, L143V)
T2 sequence: T1 sequence with L30V, I54L

SIX6 [3] = molecular target: T3, SIX6 (Homo sapiens, UniProt O95475 114-200, H141N)
T3 sequence: T1 sequence with H28N, I54L

SIX6 [4] = molecular target: T4, SIX6 (Homo sapiens, UniProt O95475 114-200, T165P)
T4 sequence: T1 sequence with T52P, I54L

SIX6 [5] = molecular target: T5, SIX6 (Homo sapiens, UniProt O95475 114-200, L167M)
T5 sequence: T1 sequence with I54M

SIX6 [6] = molecular target: T6, SIX6 (Homo sapiens, UniProt O95475 114-200, L143M)
T6 sequence: T1 sequence with L30M, I54L

SIX6 [7] = molecular target: T7, SIX6 (Homo sapiens, UniProt O95475 114-200, L143I)
T7 sequence: T1 sequence with L30I, I54L

SIX6 [8] = molecular target: T8, SIX6 (Homo sapiens, UniProt O95475 114-200, T165G)
T8 sequence: T1 sequence with T52G, I54L

SIX6 [9] = molecular target: T9, SIX6 (Homo sapiens, UniProt O95475 114-200, T139Q)
T9 sequence: T1 sequence with T26Q, I54L

SIX6 [10] = molecular target: T10, SIX6 (Homo sapiens, UniProt O95475 114-200, T165A)
T10 sequence: T1 sequence with T52A, I54L

SIX6 [11] = molecular target: T11, SIX6 (Homo sapiens, UniProt O95475 114-200, L167V)
T11 sequence: T1 sequence with I54V

SIX6 [12] = molecular target: T12, SIX6 (Homo sapiens, UniProt O95475 114-200)
T12 sequence: T1 sequence with I54L

SIX6 [13] = molecular target: T13, SIX6 (Homo sapiens, UniProt O95475 114-200, T165I)
T13 sequence: T1 sequence with T52I, I54L

HOXA2 [14] = molecular target: HOXA2 (Homo sapiens, UniProt O43364 129-215, R185T)
HOXA2 [15] = molecular target: HOXA2 (Homo sapiens, UniProt O43364 129-215, R185K)
HOXA2 [16] = molecular target: HOXA2 (Homo sapiens, UniProt O43364 129-215, Y150S)
HOXA2 [17] = molecular target: HOXA2 (Homo sapiens, UniProt O43364 129-215)
HOXA7 [18] = molecular target: HOXA7 (Homo sapiens, UniProt P31268 116-202)
HOXA7 [19] = molecular target: HOXA7 (Homo sapiens, UniProt P31268 116-202, W177C)
Chain of HOXA7 (Homo sapiens, UniProt P31268 116-202, W177C) (P31268 116-202 W177C): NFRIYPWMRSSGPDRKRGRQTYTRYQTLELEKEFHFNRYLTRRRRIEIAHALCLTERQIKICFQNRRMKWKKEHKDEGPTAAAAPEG

Chain of HOXA2 (Homo sapiens, UniProt O43364 129-215, R185K) (O43364 129-215 R185K): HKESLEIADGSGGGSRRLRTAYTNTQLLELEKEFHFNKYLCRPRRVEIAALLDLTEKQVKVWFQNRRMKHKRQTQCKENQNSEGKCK
Chain of HOXA2 (Homo sapiens, UniProt O43364 129-215) (O43364 129-215): as the sequence (O43364 129-215 R185K) above, with K57R counted along it
Chain of HOXA2 (Homo sapiens, UniProt O43364 129-215, R185T) (O43364 129-215 R185T): as the sequence (O43364 129-215 R185K) above, with K57T counted along it
Chain of HOXA7 (Homo sapiens, UniProt P31268 116-202) (P31268 116-202): as the sequence (P31268 116-202 W177C) above, with C62W counted along it
Chain of HOXA2 (Homo sapiens, UniProt O43364 129-215, Y150S) (O43364 129-215 Y150S): as the sequence (O43364 129-215 R185K) above, with Y22S, K57R counted along it

Row | Sequence | binding signal (SIX6 [1]) | binding signal (SIX6 [2]) | binding signal (SIX6 [3]) | binding signal (SIX6 [4]) | binding signal (SIX6 [5]) | binding signal (SIX6 [6]) | binding signal (SIX6 [7]) | binding signal (SIX6 [8]) | binding signal (SIX6 [9]) | binding signal (SIX6 [10]) | binding signal (SIX6 [11]) | binding signal (SIX6 [12]) | binding signal (SIX6 [13]) | binding signal (HOXA2 [14]) | binding signal (HOXA2 [15]) | binding signal (HOXA2 [16]) | binding signal (HOXA2 [17]) | binding signal (HOXA7 [18]) | binding signal (HOXA7 [19])
1 | CGCTGCGC | 8.99 upbm affinity estimate (log intensity, higher = more binding, comparable within an allelic series) | 8.85 upbm affinity estimate (log intensity, higher = more binding, comparable within an allelic series) | 8.98 upbm affinity estimate (log intensity, higher = more binding, comparable within an allelic series) | 8.98 upbm affinity estimate (log intensity, higher = more binding, comparable within an allelic series) | 8.92 upbm affinity estimate (log intensity, higher = more binding, comparable within an allelic series) | 8.96 upbm affinity estimate (log intensity, higher = more binding, comparable within an allelic series) | 8.93 upbm affinity estimate (log intensity, higher = more binding, comparable within an allelic series) | 9 upbm affinity estimate (log intensity, higher = more binding, comparable within an allelic series) | 9.06 upbm affinity estimate (log intensity, higher = more binding, comparable within an allelic series) | 8.88 upbm affinity estimate (log intensity, higher = more binding, comparable within an allelic series) | 9.02 upbm affinity estimate (log intensity, higher = more binding, comparable within an allelic series) | 8.93 upbm affinity estimate (log intensity, higher = more binding, comparable within an allelic series) | 8.95 upbm affinity estimate (log intensity, higher = more binding, comparable within an allelic series) |  |  |  |  |  | 
2 | CCCGGGAC | 8.81 upbm affinity estimate (log intensity, higher = more binding, comparable within an allelic series) | 9.03 upbm affinity estimate (log intensity, higher = more binding, comparable within an allelic series) | 8.97 upbm affinity estimate (log intensity, higher = more binding, comparable within an allelic series) | 8.99 upbm affinity estimate (log intensity, higher = more binding, comparable within an allelic series) | 9.01 upbm affinity estimate (log intensity, higher = more binding, comparable within an allelic series) | 9.18 upbm affinity estimate (log intensity, higher = more binding, comparable within an allelic series) | 9.04 upbm affinity estimate (log intensity, higher = more binding, comparable within an allelic series) | 9.17 upbm affinity estimate (log intensity, higher = more binding, comparable within an allelic series) | 9.14 upbm affinity estimate (log intensity, higher = more binding, comparable within an allelic series) | 9.12 upbm affinity estimate (log intensity, higher = more binding, comparable within an allelic series) | 8.96 upbm affinity estimate (log intensity, higher = more binding, comparable within an allelic series) | 9.07 upbm affinity estimate (log intensity, higher = more binding, comparable within an allelic series) | 9.02 upbm affinity estimate (log intensity, higher = more binding, comparable within an allelic series) |  |  |  |  |  | 
3 | GGGGGCCA | 8.93 upbm affinity estimate (log intensity, higher = more binding, comparable within an allelic series) | 8.85 upbm affinity estimate (log intensity, higher = more binding, comparable within an allelic series) | 8.92 upbm affinity estimate (log intensity, higher = more binding, comparable within an allelic series) | 8.83 upbm affinity estimate (log intensity, higher = more binding, comparable within an allelic series) | 9.04 upbm affinity estimate (log intensity, higher = more binding, comparable within an allelic series) | 9.04 upbm affinity estimate (log intensity, higher = more binding, comparable within an allelic series) | 8.87 upbm affinity estimate (log intensity, higher = more binding, comparable within an allelic series) | 8.92 upbm affinity estimate (log intensity, higher = more binding, comparable within an allelic series) | 9.03 upbm affinity estimate (log intensity, higher = more binding, comparable within an allelic series) | 9.09 upbm affinity estimate (log intensity, higher = more binding, comparable within an allelic series) | 9.02 upbm affinity estimate (log intensity, higher = more binding, comparable within an allelic series) | 9.03 upbm affinity estimate (log intensity, higher = more binding, comparable within an allelic series) | 9.05 upbm affinity estimate (log intensity, higher = more binding, comparable within an allelic series) |  |  |  |  |  | 
4 | CTGGCCCA | 8.9 upbm affinity estimate (log intensity, higher = more binding, comparable within an allelic series) | 8.81 upbm affinity estimate (log intensity, higher = more binding, comparable within an allelic series) | 8.95 upbm affinity estimate (log intensity, higher = more binding, comparable within an allelic series) | 8.96 upbm affinity estimate (log intensity, higher = more binding, comparable within an allelic series) | 8.89 upbm affinity estimate (log intensity, higher = more binding, comparable within an allelic series) | 8.86 upbm affinity estimate (log intensity, higher = more binding, comparable within an allelic series) | 8.87 upbm affinity estimate (log intensity, higher = more binding, comparable within an allelic series) | 8.92 upbm affinity estimate (log intensity, higher = more binding, comparable within an allelic series) | 8.93 upbm affinity estimate (log intensity, higher = more binding, comparable within an allelic series) | 8.92 upbm affinity estimate (log intensity, higher = more binding, comparable within an allelic series) | 8.88 upbm affinity estimate (log intensity, higher = more binding, comparable within an allelic series) | 8.94 upbm affinity estimate (log intensity, higher = more binding, comparable within an allelic series) | 8.95 upbm affinity estimate (log intensity, higher = more binding, comparable within an allelic series) | 7.24 upbm affinity estimate (log intensity, higher = more binding, comparable within an allelic series) | 10.3 upbm affinity estimate (log intensity, higher = more binding, comparable within an allelic series) | 10.4 upbm affinity estimate (log intensity, higher = more binding, comparable within an allelic series) | 7.1 upbm affinity estimate (log intensity, higher = more binding, comparable within an allelic series) |  | 
5 | ACGCCGGG | 9.17 upbm affinity estimate (log intensity, higher = more binding, comparable within an allelic series) | 8.97 upbm affinity estimate (log intensity, higher = more binding, comparable within an allelic series) | 9.1 upbm affinity estimate (log intensity, higher = more binding, comparable within an allelic series) | 8.92 upbm affinity estimate (log intensity, higher = more binding, comparable within an allelic series) | 9.17 upbm affinity estimate (log intensity, higher = more binding, comparable within an allelic series) | 9.18 upbm affinity estimate (log intensity, higher = more binding, comparable within an allelic series) | 9.05 upbm affinity estimate (log intensity, higher = more binding, comparable within an allelic series) | 9.16 upbm affinity estimate (log intensity, higher = more binding, comparable within an allelic series) | 9.21 upbm affinity estimate (log intensity, higher = more binding, comparable within an allelic series) | 9.2 upbm affinity estimate (log intensity, higher = more binding, comparable within an allelic series) | 9 upbm affinity estimate (log intensity, higher = more binding, comparable within an allelic series) | 9.15 upbm affinity estimate (log intensity, higher = more binding, comparable within an allelic series) | 9.16 upbm affinity estimate (log intensity, higher = more binding, comparable within an allelic series) |  |  |  |  |  | 
6 | CGGCCACC | 8.7 upbm affinity estimate (log intensity, higher = more binding, comparable within an allelic series) | 8.6 upbm affinity estimate (log intensity, higher = more binding, comparable within an allelic series) | 8.63 upbm affinity estimate (log intensity, higher = more binding, comparable within an allelic series) | 8.71 upbm affinity estimate (log intensity, higher = more binding, comparable within an allelic series) | 8.67 upbm affinity estimate (log intensity, higher = more binding, comparable within an allelic series) | 8.54 upbm affinity estimate (log intensity, higher = more binding, comparable within an allelic series) | 8.75 upbm affinity estimate (log intensity, higher = more binding, comparable within an allelic series) | 8.72 upbm affinity estimate (log intensity, higher = more binding, comparable within an allelic series) | 8.67 upbm affinity estimate (log intensity, higher = more binding, comparable within an allelic series) | 8.71 upbm affinity estimate (log intensity, higher = more binding, comparable within an allelic series) | 8.66 upbm affinity estimate (log intensity, higher = more binding, comparable within an allelic series) | 8.55 upbm affinity estimate (log intensity, higher = more binding, comparable within an allelic series) | 8.64 upbm affinity estimate (log intensity, higher = more binding, comparable within an allelic series) |  |  |  |  | 8.41 upbm affinity estimate (log intensity, higher = more binding, comparable within an allelic series) | 8.25 upbm affinity estimate (log intensity, higher = more binding, comparable within an allelic series)
